MRP resist rev: reversal of MRP1-mediated doxorubicin resistance, primary screen, H69AR cells, doxorubicin co-treatment; H69AR cells + 2 uM doxorubicin, CellTiter-Glo, 72 h; differential viability (reversal), % at 10 µM; actives 0.04% (n = 85,000); AID 602, 2007;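 active = viability drop by adding the cancer drug above about 55%, with treated viability meeting a 40% cutoff, limit read from the data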;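 also: larger differential means the compound sensitizes cells more to doxorubicin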
sEH inhibitor: soluble epoxide hydrolase inhibitors, primary screen, biochemical, human sEH | Bifunctional epoxide hydrolase 2 (Homo sapiens), P34913 | recombinant human sEH enzymatic activity assay | inhibition, % at 2 µM | actives 0.34% (n = 91,000) | AID 707, 2007; in the data active = inhibition above about 80%
Target sequence (P34913 whole entry, looked up): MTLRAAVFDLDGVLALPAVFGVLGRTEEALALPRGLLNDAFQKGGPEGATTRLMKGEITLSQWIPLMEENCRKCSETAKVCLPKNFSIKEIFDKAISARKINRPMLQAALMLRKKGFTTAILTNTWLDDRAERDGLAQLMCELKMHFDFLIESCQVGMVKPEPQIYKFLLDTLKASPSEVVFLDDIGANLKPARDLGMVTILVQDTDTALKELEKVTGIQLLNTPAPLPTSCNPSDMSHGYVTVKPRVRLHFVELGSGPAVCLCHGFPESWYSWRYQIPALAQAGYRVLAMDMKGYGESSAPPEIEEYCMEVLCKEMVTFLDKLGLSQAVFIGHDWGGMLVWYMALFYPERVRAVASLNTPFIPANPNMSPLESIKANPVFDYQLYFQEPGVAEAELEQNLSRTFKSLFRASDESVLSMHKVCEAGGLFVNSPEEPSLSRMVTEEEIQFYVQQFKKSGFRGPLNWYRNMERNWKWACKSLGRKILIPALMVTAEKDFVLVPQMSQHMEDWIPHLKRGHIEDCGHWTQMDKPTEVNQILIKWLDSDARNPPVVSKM
SDO1 yeast rescue: growth rescue of sdo1-depleted yeast, primary screen, S. cerevisiae, bone marrow failure model; S. cerevisiae sdo1-depleted JHY4D growth rescue, OD600 30 h; stronger effect = higher value; pdr5 snq2 efflux-pump mutant strain; z-score at 10 µM; actives 0.21% (n = 140,000); AID 817, 2007;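 active = z-score above 3 at both the 24 hr and the 30 hr optical density reads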
sEH activator: soluble epoxide hydrolase activators, primary screen, biochemical, human sEH; activation, % at 2 µM; Bifunctional epoxide hydrolase 2 (Homo sapiens), P34913; AID 717, 2007; actives 0.04% (n = 91,000); purified human sEH enzymatic activity, activator screen; in the data active = activation above about 37%
Phagocyt inh: inhibitors of macrophage phagocytosis, primary screen, imaging, J774A.1 cells, IgG beads; J774A.1 macrophage IgG-bead phagocytosis; inhibition, % at 5 µM; actives 0.07% (n = 110,000); AID 1029, 2008;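 active = inhibition above the mean of the plate negative controls plus 5 SD, cut at about 13% in these data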;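 also: phagocytic index as fraction of beads internalized from green versus red external bead signal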
MRP1 act: H69AR viability gain despite doxorubicin, primary screen, MRP-1 activator project, H69AR cells, CellTiter-Glo; viability rescue; viability increase, % at 10 µM; actives 0.61% (n = 140,000); AID 799, 2007;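 active = viability gain under doxorubicin at or above a set limit, the compound median plus 3 SD, cut at about 4.7% in these data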;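 also: MRP-1 overexpressing cells given doxorubicin 25 µM after compound pretreatment; 18-22 h compound pretreatment then 72 h with doxorubicin before readout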
Hits are given with their value; i = inactive; nt = no result given; + = active, no number; [ ] = another dose, or the depositor's remark. This is a sample that favours compounds with a hit; in the whole collection about 1% have one here.

SMILES	MRP resist rev	sEH inhibitor	SDO1 yeast rescue	sEH activator	Phagocyt inh	MRP1 act
COc1ccc2nc(/N=C(\N)NC(=O)N3c4ccccc4Sc4ccccc43)nc(C)c2c1	nt	nt	i	nt	nt	i
COc1ccc(-c2nnc(SC(C)C(=O)Nc3cccc(Cl)c3)o2)cc1 (stereo unspecified)	i	i	i	i	i	5.8
Cc1cccc(NC(=O)CCC(=O)N/N=C/c2ccncc2)c1	nt	nt	i	nt	i	i
O=C(O)CC(c1cccc2ccccc12)n1cccc1 (stereo unspecified)	i	i	i	i	i	i
COC(=O)C1(c2ccccc2)NC(c2cccs2)C2C(=O)N(c3ccccc3)C(=O)C21 (stereo unspecified)	i	i	i	i	nt	i
Cc1ccc2nc(/N=C(\N)NC(=O)N3c4ccccc4Sc4ccccc43)nc(C)c2c1	nt	nt	i	nt	i	8.7
CCc1ccc(-c2nc(CN3CCC(C(=O)NCCN(CC)c4ccccc4)CC3)c(C)o2)cc1	i	i	i	i	i	i
Cc1ccc(OCc2nnc(SCC(=O)Nc3cccc4ccccc34)n2-c2ccccc2)cc1	i	i	i	i	nt	6.3
CC1=NN(C(=O)c2ccc(Cn3nc(C)c(Br)c3C)cc2)C(O)(C(F)(F)F)C1 (stereo unspecified)	nt	nt	i	nt	i	5.2
COC(=O)c1cc(CNC(=O)c2cccc(Cl)c2Cl)ccc1OC	nt	nt	i	nt	i	i
O=C(Nc1ccc2c(c1)OCCO2)C1CCC1	i	i	i	i	i	i
COc1ccc(-c2c(C#N)c(N)nc3sc(C(=O)c4ccccc4)c(N)c23)cc1	nt	nt	i	nt	i	12
CC1(C)CC(=O)C2=C(C1)NCN(Cc1ccccc1)C2	i	i	i	46	i	i
CCCCc1nnc(NC(=O)CSc2nc(=O)cc(N)n2-c2cccc(C)c2)s1	i	i	i	i	i	6.0
CCOc1ccc2nc(NC(=O)CN3CCC(n4nnc5cc(F)ccc54)CC3)sc2c1	i	i	i	i	i	i
O=C(NCc1ccc2c(c1)OCO2)C1CCC(CNS(=O)(=O)c2cccc3nsnc23)CC1 (stereo unspecified)	i	94.3	i	i	i	i
O=C1/C(=C\c2ccco2)SC(=S)N1c1ccccc1	nt	nt	i	nt	nt	4.7
O=C(CC1SC(=O)N(c2ccccc2)C1=O)Nc1ccccc1 (stereo unspecified)	i	i	i	i	i	6.8
COC(=O)Nc1ccc(S(=O)(=O)Nc2ccc(O)cc2)cc1	59.7	i	i	i	nt	i
COc1cc(C(=O)Nc2ccc(Br)cc2C(=O)c2cc(OC)c(OC)c(OC)c2)cc(OC)c1OC	nt	i	i	i	i	i
O=C(O)CCCNC(=O)c1ccccn1	nt	nt	i	nt	i	i
CSCCC(NC(=O)c1ccccc1)C(=O)N/N=C(\C)c1ccccc1 (stereo unspecified)	nt	nt	i	nt	nt	i
CCCc1nn(C)c(C(=O)Nc2cccc(CC)c2)c1Cl	nt	nt	i	nt	i	i
CC(C)CNC(=O)c1cccc(NC(=O)Cc2ccc(Br)cc2)c1	nt	nt	i	nt	i	6.2
Cc1cccc(NC(=O)CCC(=O)N/N=C/c2cc([N+](=O)[O-])ccc2O)c1	nt	nt	i	nt	i	4.9
SMILES	MRP resist rev	sEH inhibitor	SDO1 yeast rescue	sEH activator	Phagocyt inh	MRP1 act
CC(=O)c1cc(F)c(N2CCN(C(=O)c3ccco3)CC2)cc1C	i	i	i	i	i	i
CC(C)(C)NC(=O)NC(=O)COC(=O)COc1ccc2c(c1)CCC2	i	nt	i	nt	i	i
CC1CCC/C(=C(\C#N)c2nc(-c3cc4ccccc4oc3=O)cs2)C1 (stereo unspecified)	nt	nt	i	nt	i	5.2
O=C(COc1c(F)c(F)c(C(F)(F)F)c(F)c1F)Nc1ccc(N2CCOCC2)c(Cl)c1	i	83	i	i	i	i
CCOC(=O)c1sc(NC(=O)CSc2nc3c(c(=O)n2-c2ccc(F)cc2)SCC3)c(C(=O)OCC)c1C	nt	nt	i	nt	nt	i
CCOc1ccccc1NC(=O)c1cnc2n(c1=O)CCS2	i	i	i	i	i	i
N#Cc1ccccc1OCC(=O)Nc1c(C(=O)C2CC2)oc2ccccc12	i	i	i	i	nt	i
N/C(=N\N=C\c1ccc2c(c1)OCO2)c1nonc1N	nt	nt	i	nt	i	5.6
Cc1ccc(NC(=S)N(Cc2cccs2)Cc2cc3cccc(C)c3[nH]c2=O)cc1	nt	nt	i	nt	i	i

Screening data (PubChem BioAssay)
